Gli-Sufu block = blocks Gli-Sufu signaling in a luciferase reporter; inhibition, % at 5 µM; actives 0.74% (n = 340,000); Sufu-KO-LIGHT fibroblasts, Gli luciferase reporter luminescence;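 active means inhibition above about 55%, limit read from the data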;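 further: 0% = DMSO-treated cells and 100% = wells with medium but no cells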
Jurkat NFkB inh = lowers PMA/ionomycin-induced NF-kB signal in Jurkat cells | PMA/ionomycin-induced NF-kB luciferase reporter, luminescence | inhibition, % at 4 µM | actives 0.53% (n = 330,000); in the data active means inhibition above about 50%
697 NFkB inh = lowers PMA/ionomycin-induced NF-kB signal in 697 B cells; 697 B-cell NF-kB luciferase reporter, 16 h; inhibition, % at 4 µM; actives 0.33% (n = 330,000); AID 435022; in the data active means inhibition above about 35%
aSyn 5UTR inh = 5' untranslated region of α-synuclein, MLPCN primary screen; alpha-synuclein 5'UTR reporter, inhibitor activity; inhibition, % (tested at 7.5 µM); actives 0.82% (n = 300,000); in the data active means inhibition above about 60%;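 further: H4 neuroglioblastoma cells stably carrying SNCA 5'UTR luciferase fusion; 0% = DMSO wells and 100% = positive control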
KLF5 inhibitor = kruppel-like factor 5 inhibition | actives 0.23% (n = 290,000) | AID 1700 | DLD-1 KLF5 promoter-luciferase reporter, luminescence | inhibition, % at 5 µM;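 active means inhibition above a per-plate limit of that plate's mean compound inhibition plus 3 SD, cut at about 60% in these data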;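 further: 0% = DMSO wells and 100% = LY294002 at 200 µM; higher means less KLF5 promoter-driven luciferase light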
Mdm2-MdmX inh = disrupts the human Mdm2-MdmX interaction | O15151+Q00987 | SaOS-2 split-luciferase Mdm2/MdmX complementation, luminescence | inhibition, % at 8 µM | actives 3% (n = 330,000) | AID 485346;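 active means inhibition of at least 50% at 8 µM in the primary screen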
Gli-Sufu confirm = confirmation of Gli-SUFU pathway antagonists; shares compounds with Gli-Sufu block; Sufu-KO-LIGHT cells, Gli luciferase reporter, luminescence; inhibition, % at 5 µM; actives 40% (n = 2,500); AID 602428;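 active means mean inhibition at 5 µM reaching about 45%, limit read from the data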;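 further: plate controls were DMSO-treated cells for no effect and wells lacking cells for full effect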
Gli cytotox = counter-screen for Gli-SUFU antagonists: cytotoxicity; actives 32% (n = 2,500); Sufu-KO-LIGHT cells cytotoxicity, ATP luminescence; AID 651994; shares compounds with Gli-Sufu block; cytotoxicity, % at 5 µM;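 active means mean cytotoxicity at 5 µM above about 25%, limit read from the data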;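 further: cells exposed to compound overnight for roughly 16 to 18 hours; plate controls were DMSO wells with cells for no effect and medium without cells for full effect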
Wnt3a counter = inhibits Wnt3a reporter, counter-screen for Gli-SUFU antagonists | AID 651995 | Wnt-LIGHT cells, Wnt3a-driven luciferase reporter, luminescence | inhibition, % at 6.25 µM | actives 20% (n = 2,500) | shares compounds with Gli-Sufu block;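 active means mean inhibition above about 25%, limit read from the data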
Numbers without * were called inactive; x = not tested or not shown. In the library only some 4.1% were active in any assay of this set; here they are far more common.

SMILES	Gli-Sufu block	Jurkat NFkB inh	697 NFkB inh	aSyn 5UTR inh	KLF5 inhibitor	Mdm2-MdmX inh	Gli-Sufu confirm	Gli cytotox	Wnt3a counter
Cc1cccc(NC(=O)C(=O)NCC2CCCO2)c1 (centres undefined)	-66	-60	-39	-92	-123	-60	x	x	x
CC[N+](C)(CC)CCC(c1ccccc1)C1CCCCC1 (centres undefined)	56*	1	5	5	-31	25	50*	18	-19
O=S(=O)(NCCc1ccccc1)c1ccc(-n2cnnn2)cc1	54	29	13	-6	-5	21	17	1	-4
CCc1nc(C)cn1S(=O)(=O)c1cc(C)c(OC)c(C)c1C	60*	31	-10	-8	-30	-1	52*	30*	55*
COc1cccc(CNS(=O)(=O)c2ccc3c(c2)C(C)(C)C(=O)N3C)c1	-8	14	7	11	-5	0	x	x	x
O=C(NCCCN1CCOCC1)c1ccc(S(=O)(=O)Nc2ccccc2F)cc1	90*	-8	-10	-14	x	-1	14	2	-20
O=C(c1ccccc1SCc1ccccc1)N1CCOCC1	61*	-5	18	5	9	9	17	-2	9
O=C(COc1ccc(Cl)cc1)Nc1cc(S(=O)(=O)N2CCCCC2)ccc1N1CCCCC1	31	9	-11	39	4	-14	x	x	x
CC(=O)c1ccc(NC(=O)CSC(C)C)cc1	99*	-31	-24	-61	-32	-46	-1	28*	-34
N#CC1=C(N)Oc2cc(N)ccc2C1c1ccc(F)cc1 (centres undefined)	3	8	13	6	-22	29	x	x	x
O=C(NC1CCCCCCC1)c1cc(COc2ccc3ncccc3c2)on1	73*	x	x	26	-9	x	73*	28*	-12
CCOC(=O)C1(CCOc2ccccc2)CCN(Cc2ccc(OC)c(COC)c2)CC1	57*	46	-30	-19	-25	21	21	16	-11
CCCc1nnc(NC(=O)CCC(=O)NCc2ccccc2Cl)s1	55*	2	-10	4	-13	10	9	15	-14
CC1=CC(C)C2(COC(c3ccc[n+](C)c3)OC2)C(C)C1 (centres undefined)	58*	x	x	x	-17	x	53*	17	-4
Cc1ccc(C(=O)OCC(=O)NC(=O)NCc2ccccc2)cc1C	0	7	9	x	x	-10	x	x	x
CC[N+](CC)(CC#Cc1ccccc1)CC#Cc1ccccc1	68*	38	-24	-12	-19	28	71*	22	19
CNS(=O)(=O)c1cccc(C(=O)OCC(=O)c2cc(C)n(CC3CCCO3)c2C)c1 (centres undefined)	51	-64	-96	x	x	20	68*	-3	-10
CN(c1ccccc1C(N)=O)S(=O)(=O)c1ccccc1	52	1	-13	-3	9	-25	12	9	19
COc1ccc(-c2cn(-c3ccc(C)cc3C)c(=O)[nH]2)cc1OC	-7	5	-19	-5	-29	1	x	x	x
O=C(NCCc1cccc(Cl)c1)c1ccc(OC2CCN(Cc3ccccn3)CC2)cc1	52	20	-93	-9	-26	42	50*	15	9
Cc1ccccc1C1C(C#N)=C2N=C(N)c3c(sc4c3CCCCC4)N2C2=C1C(=O)CC(C)(C)C2 (centres undefined)	7	2	-16	16	-14	39	x	x	x
Cc1cc(-n2c(SCc3ccccc3F)nc3n[nH]c(C)c3c2=N)ccc1Cl	53	-1	10	39	9	43	25	5	-38
O=S(=O)(c1ccc2ccccc2c1)N1CCN(C(=S)Nc2ccc(F)c(Cl)c2)CC1	99*	6	5	16	-26	43	15	4	-4
Cc1ccc(-c2nn(C)c(=O)c3ccccc23)cc1S(=O)(=O)N1CCOCC1	51	13	14	x	-22	16	22	20	16
CCN(C(=O)COC(=O)c1c(C)nn(-c2ccccc2)c1C)C1CCS(=O)(=O)C1 (centres undefined)	20	-38	-13	-53	-55	12	x	x	x
Cc1cccc(N2CCN(C(=O)c3cc(S(=O)(=O)N4CCOCC4)cn3C)CC2C)c1 (centres undefined)	58*	2	2	-8	-9	15	14	1	10

Assay outcomes: PubChem BioAssay, several laboratories
